Sampled rows, rich in hits. Any-hit rate of the full collection: about 1.2%.
NPSR antagonist: neuropeptide S receptor (human) antagonism, cAMP | Q6W5P4 | CHO-NPSR cells, cAMP TR-FRET, antagonist mode | Potency, µM (highest dose often 38.3 µM), hits mostly inhibitors | 220,000 tested, 1% active | AID 1461; further: nearly all actives have a fitted effect of over 50% in size
Target sequence (Q6W5P4 whole entry, looked up): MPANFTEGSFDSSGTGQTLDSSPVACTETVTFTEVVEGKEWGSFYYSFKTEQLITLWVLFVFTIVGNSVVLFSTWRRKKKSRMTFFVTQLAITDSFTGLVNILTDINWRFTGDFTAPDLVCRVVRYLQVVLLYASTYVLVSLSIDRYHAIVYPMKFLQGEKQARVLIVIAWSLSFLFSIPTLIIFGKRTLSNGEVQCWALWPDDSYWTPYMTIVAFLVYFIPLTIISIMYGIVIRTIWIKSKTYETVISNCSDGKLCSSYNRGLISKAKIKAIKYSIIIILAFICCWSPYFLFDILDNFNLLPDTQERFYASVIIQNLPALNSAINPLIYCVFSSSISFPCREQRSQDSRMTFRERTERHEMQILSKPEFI
rTrxR1 inhibitor: blocks rat thioredoxin reductase 1; Potency, µM (top dose mostly 114 µM), hits mostly inhibitors; O89049; recombinant rTrxR1, NADPH fluorescence consumption, selenite substrate; 390,000 tested, 1% active; further: nearly all actives have a fitted effect of over 65% in size
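Rat TrxR1 (90 nM in the dispensed reagent) was pre-reduced with 400 uM NADPH for 5 min at room temperature, then incubated with compound for 15 min. After 400 uM selenite was added, NADPH fluorescence (Ex 340/Em 450 nm) was followed for 8 min.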
TrxR1 substrate: rat thioredoxin reductase 1 substrate activity; O89049; purified TrxR1 substrate turnover, NADPH consumption readout; Potency, µM (doses to about 114 µM); 390,000 tested, 0.01% active; AID 588456; further: nearly all actives have a fitted effect of over 50% in size
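Rat TrxR1, dispensed at 90 nM, was prereduced with 400 uM NADPH (final) for 5 min at ~22 deg C, then incubated with compound 15 min before 400 uM selenite. A first-read NADPH fluorescence drop versus no-compound background flagged substrates.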
GALK inh: galactokinase (human) inhibition. Purified GALK, Kinase-Glo residual ATP luminescence. Potency, µM (top dose mostly 57.5 µM), most hits filed as inhibitors. 270,000 tested, 0.007% active. AID 1868
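Quantitative HTS: GALK 5 nM, ATP 35 uM, galactose 100 uM, 1 h room temperature, then luciferase-based ATP detection.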
Hits are given with their value; n = inactive; u = inconclusive; x = no result given; [ ] = another dose, or the depositor's remark. The call rests on the fitted dose curve; in most records, active means well fitted curve in the direction sought with a large enough effect; inconclusive means small, poorly fitted or top-dose-only effect, or another doubt; inactive means no such curve, though single readings can be large; an effect the other way counts as inactive or inconclusive.

SMILES | NPSR antagonist | rTrxR1 inhibitor | TrxR1 substrate | GALK inh
CCN(CC)CCN(C(=O)CCS(=O)(=O)c1ccccc1)c1nc2cc3c(cc2s1)OCO3 | x | 14µM | n | n
O=C(Nc1cccc(S(=O)(=O)NC2=NCCCCC2)c1)c1cc(-c2ccco2)nc2ccccc12 | n | 50µM | n | n
Cc1ccc2ncc(C)c(C)c2c1 | x | n | n | x
CCOC(=O)CSc1nnc(NCC(=O)OC)c(=O)[nH]1 | n | 10µM | n | n
CC(=O)/C=C/n1c(=S)oc2ccccc21 | n | 3.16µM | n | n
Cc1nnc(SCC2=C(C(=O)O)N3C(=O)C(NC(=O)Cn4nc(C(F)F)c(Cl)c4C)C3SC2)s1 (stereo unspecified) | n | n | n | n
CC1CCCC(C)N1C(=O)COC(=O)/C=C/c1ccco1 (stereo unspecified) | x | 50µM | n | x
CSc1cccc(Nc2cc(C(=O)NCCCN(C)c3ccccc3)c3ccccc3n2)c1 | x | n | n | x
CC(C)c1nnc(NC(=O)c2nc(S(=O)(=O)Cc3ccc(F)cc3)ncc2Cl)s1 | x | 32µM | n | n
Cc1cccc2c1N(C)C(=O)C2=O | n | n | n | n
Cc1ccc(/C=C/C(=O)c2ccccc(=O)c2O)c(C)c1 | n | n | n | x
CCN1C(=O)[C@H]2[C@H]3[C@H](O)[C@H](O)CC(=O)[C@@H]3CC[C@H]2C1=O | x | n | n | x
O=C(CSc1nc2ccc([N+](=O)[O-])cc2[nH]1)c1ccc2ccccc2c1 | u | n | n | n
CS(=O)(=O)c1ccc(C(=O)NCCN2C(=O)S/C(=C\c3cccnc3)C2=O)cc1[N+](=O)[O-] | n | 18µM | n | n
O=C1CCC(C(=O)N2CCCC2)CN1Cc1cccc(C(F)(F)F)c1 (stereo unspecified) | x | n | n | n
COC(=O)/C(=C\c1ccc([N+](=O)[O-])o1)NC(=O)c1ccccc1 | n | 32µM | n | n
O=C(/C=C/c1cccc([N+](=O)[O-])c1)c1ccc([N+](=O)[O-])o1 | x | 1.1µM | n | x
Cc1ccc(-c2nn3c(C)nnc3s2)cc1NC(=O)c1ccc(-c2cccc(Cl)c2)o1 | n | 35µM | n | n
CC1CCCC(NC(=O)NC(=O)CCl)C1C (stereo unspecified) | n | 7.9µM | n | n
Cc1ccc(-c2cc(-c3ccc(Cl)cc3)c(C#N)c(N)n2)o1 | n | 50µM | n | n
COc1ccc(NS(=O)(=O)c2cc(NC(=O)C3CCCO3)ccc2N2CCCC2)cc1 (stereo unspecified) | n | n | n | n
CCc1c(C(=O)NCCc2ccc(N3CCCCC3)cc2)[nH]c2ccc(Cl)cc12 | x | n | n | x
COc1ccc(N2C(=O)CC(Sc3nnc(-c4ccccc4)o3)C2=O)cc1 (stereo unspecified) | u | 39.8µM | n | n
Cc1ccn2c(C(=O)NNC(=O)Nc3ccc(Cl)cc3)c(C)nc2c1 | x | n | n | n
Cc1ccc(S(=O)(=O)CC(CN2CCOCC2)N2CCOCC2)cc1 (stereo unspecified) | n | n | n | n
SMILES | NPSR antagonist | rTrxR1 inhibitor | TrxR1 substrate | GALK inh
C1=Nc2ccccc2/C1=C/c1ccccc1 | x | n | n | x
Cc1ccc(S(=O)(=O)/N=C2/C=C(Sc3ncn[nH]3)C(=O)c3ccccc32)c(C)c1 | n | x | x | n
Cc1ccc(-c2nc(CS(=O)CC(=O)NC3CCC(C)CC3)c(C)o2)cc1 (stereo unspecified) | n | 16µM | n | n
Cc1ccc(S(=O)(=O)N2CCN(C(=O)c3cc(S(=O)(=O)N(C)C)ccc3N3CCCC3)CC2)cc1 | x | n | n | x
CC(=O)Nc1cccc(C(=O)OCC(=O)NC2CCCCCCC2)c1 | x | n | n | x
O=C(Oc1cccc2cccnc12)c1ccco1 | n | n | n | n
N#CC(C#N)=Cc1c(N2CCN(c3ccccc3)CC2)nc2ccccn2c1=O | x | n | n | n
C=C1[C@@H](O)[C@H](Cc2ccccc2)N(Cc2ccccc2Br)S1(=O)=O | x | 14.1µM | n | x
Cc1cc(Nc2c(C)n(C)n(-c3ccccc3)c2=O)n2c(nc3ccccc32)c1C#N | n | 35.5µM | n | n
COc1cc(OC)cc(-c2c(-c3cccs3)c3cc(-c4ccc(OCc5ccccc5)cc4)ccc3n2C)c1 | x | n | n | x
CC1CCN(C(=O)COC(=O)/C=C/c2ccco2)CC1 | x | 8.9µM | n | x
CCCCCCCCCC[n+]1cc(Br)cc(Br)c1 | x | n | n | x
CNc1ccc(C(=O)OCC(=O)NC(=O)NC2CCCCC2)cc1[N+](=O)[O-] | x | n | n | x
O=C(CCNc1ccc(F)cc1)c1cccc([N+](=O)[O-])c1 | n | 3.5µM | n | n
COc1ccc(C2c3c(ncn(CCCN4CCOCC4)c3=N)Oc3ccc4ccccc4c32)cc1OC (stereo unspecified) | 10µM | n | n | n
CCOC(=O)c1cc(CC)sc1NC(=O)CN1CCN(C(=O)c2ccco2)CC1 | x | 35µM | n | n
CCn1c2ccccc2c2cc(NC(=O)c3coc(=O)c(Br)c3)ccc21 | u | x | x | n
O=C1/C(=C\c2ccco2)CCC/C1=C\c1ccco1 | n | 2.24µM | n | n
CS(=O)(=O)c1ccc(S(=O)CC(=O)Oc2ccc(Cl)cc2)c([N+](=O)[O-])c1 (stereo unspecified) | n | 1.8µM | n | n
O=C1CC(Sc2nnc(-c3ccccc3O)o2)C(=O)N1c1ccccc1 (stereo unspecified) | u | u | n | n
O=C(Cc1ccc(OCc2ccccn2)cc1)NO | x | n | n | x
CC1CCCC(NC(=O)COC(=O)/C=C/c2ccc([N+](=O)[O-])cc2)C1C (stereo unspecified) | x | n | n | x
Cc1ccc(Cl)cc1-n1c(CCC(=O)O)ccc1-c1cccs1 | x | n | n | x
COc1cc(C(=O)CCN2CCC(c3ccccc3)C2)cc(OC)c1OC (stereo unspecified) | n | 0.5µM | n | n
COc1cc2nc(N(C)C)nc(NC3CCN(C)CC3)c2cc1OC | x | n | n | x
SMILES | NPSR antagonist | rTrxR1 inhibitor | TrxR1 substrate | GALK inh
O=C(Nc1nc2ccc(SC(F)F)cc2s1)c1ccc(NS(=O)(=O)c2ccc(F)c(F)c2)cc1 | 12.6µM | n | n | n
O=C1OC(c2cccs2)=N/C1=C/c1ccc(-c2cccc(C(=O)O)c2)o1 | n | 35µM | n | n
Cc1cc(NC(=O)CCS(=O)(=O)c2cc3c4c(c2)CCN4C(=O)CC3)ccc1Br | x | n | n | x
Nc1ccc(S(=O)(=O)c2cc(O)c3ccccc3c2O)cc1 | x | 2.8µM | n | x
Cc1ccc(C)c(/C=C/C(=O)c2ccccc(=O)c2O)c1 | 12.6µM | 50.1µM | n | x
C=C(CC)C(=O)c1ccc(OCC(=O)O)c(Cl)c1Cl | u | 40µM | n | n
O=C(CSc1nnc(-c2ccccc2)n1Cc1ccccc1)N1CCCC1 | n | n | n | n
CC(C)(C)n1ncc2c(=O)n(Cc3ccc(F)cc3F)cnc21 | x | n | n | x
CC1CCCCC1NC(=O)NC(=O)COC(=O)c1nccnc1N (stereo unspecified) | x | u | n | x

Bioassay records (PubChem)
